# PubChem BioAssay AID2384 (Southern Research Specialized Biocontainment Screening …, 2010)
# Hit rate of the full screen: of about 2,300 compounds, about 1,100 (48%) were called active. So high a share suggests a set chosen from earlier hits. Some of the results follow. Measured potencies and affinities stand elsewhere. A number with no mark means an inactive call. No rule for the calls is given here.
# Test: inhibitors in S. typhi counter-screen strain, dose response, counter-screen for PhoP regulon inhibitor project, fluorescence, 4 h (AID 2384)
# Details: S. typhi GFP reporter counter-screen; series mostly up to 150 µM; inhibition: at the top concentration
row,SMILES,inhibition [%]
1,O=C1CC(=O)CC(c2ccco2)C1,-5.92
2,FC(F)Oc1ccc(NC(=S)NCc2nc3ccccc3[nH]2)cc1,6.2
3,Cc1nn(-c2ccccc2)c(C)c1/C=N/n1c(-c2ccc(C(C)(C)C)cc2)n[nH]c1=S,-19.4
4,O=C1CCCN1CCC1CCN(C2CC(=O)N(c3ccc(Cl)cc3)C2=O)CC1 (stereo not drawn),21.5
5,COc1ccc(-c2cc(=NCC(=O)O)c3ccccc3o2)cc1,10.1
6,COc1ccc(C(=O)Oc2ccc(/C=N/O)cc2)cc1,18.4
7,CCCC1=C(C(=O)OCC)C(c2ccc(O)cc2)n2ncnc2N1 (stereo not drawn),4.74
8,Cc1ccccc1C(=O)c1cccn1CC(=O)NCCC1=CCCCC1,10.5
9,Cc1cc2ccccc2c(=O)n1CC(=O)NCCC1=CCCCC1,14.6
10,Cc1nc(C)c(-c2ccc(SCc3ccccc3F)nn2)s1,-11.1
11,O=C(O)c1cn(-c2ccc(F)cc2)c2cc(Cl)c(F)cc2c1=O,22.6
12,COC(=O)C(O)(c1c(C)[nH]n(-c2ccccc2)c1=O)C(F)(F)F (stereo not drawn),29.5
13,CN(C)C(=O)COC(=O)/C=C/c1ccccc1[N+](=O)[O-],0.25
14,O=c1cc(-c2ccccc2)nc(N2CCN(Cc3ccccc3)CC2)[nH]1,10
15,Cc1nc2scc(C)n2c(=O)c1S(=O)(=O)N1CCN(c2cccc(C(F)(F)F)c2)CC1,-29.1
16,COc1ccccc1Oc1coc2c(CN3CCN(C)CC3)c(O)ccc2c1=O,-13.2
17,CCCC(c1nnnn1Cc1ccc(OC)cc1)N1CCN(c2ccccc2OC)CC1 (stereo not drawn),-22.1
18,CCCCCN1C(=O)/C(=C/c2c(N3CCc4ccccc4C3)nc3ccccn3c2=O)SC1=S,-24.1
19,Cc1ccc(-n2ncc3c(=O)[nH]cnc32)c(C)c1,8.53
20,CCCCN(CCCC)CCNC(=O)CSCc1ccc(C)cc1,10.3
21,COc1ccc(N2C(=O)CC(N3CC=C(c4ccccc4)CC3)C2=O)cc1 (stereo not drawn),-11.4
22,Brc1ccc2c(c1)CN1CCCC1=N2,15
23,CC(C)[C@@H](C(=O)NC1CCCC1)N1C(=O)N2CCc3c([nH]c4ccccc34)[C@@]2(C)C1=O,-11.3
24,O=C(N/N=C/c1ccc(F)c(F)c1)c1cc2c(s1)-c1ccccc1CC2,15
25,COc1cc(CNc2ccc(N3CCN(C(C)=O)CC3)cc2)ccc1OCc1ccccc1,15.1

row,SMILES,inhibition [%]
1,COc1ccc(Cl)cc1NC(=O)c1cc(-c2ccccc2)on1,-21.2
2,COc1cccc(CNC23CC4CC(CC(C4)C2)C3)c1OCc1ccccc1,-6.35
3,O=c1c2ccccc2nc(-c2ccoc2)n1CCc1ccccc1,13.3
4,CCc1nc(SCC(=O)NCCc2ccccc2)c2c(=O)n(C)c(=O)n(C)c2n1,16.1
5,Cn1c(=O)c2c(nc(Br)n2CCSc2nc3ccccc3o2)n(C)c1=O,-4.7
6,CC1(C)CC(CCNC(=O)c2ccc(-n3cnnn3)cc2)CC(C)(C)N1,-4.51
7,COc1ccc(C(=O)Nc2cc3c(cc2OC)CCCC3)cc1Br,-5.19
8,Nn1cnnc1SCC(=O)Nc1ccc(C2CCCCC2)cc1,27.5
9,O=C(Nc1ccc2c(c1)nc1n2CCN(Cc2ccccc2)C1)c1cccs1,23.8
10,c1ccc(-c2nc(NC3CC3)nc(-n3ccnc3)n2)cc1,-18.3
11,Cc1ccccc1Oc1ccc(Oc2ccccc2C)nn1,-7.56
12,CC1CCN(C(=O)C2CCCN(S(C)(=O)=O)C2)CC1 (stereo not drawn),-2.71
13,C[N+]1(C)C2CCC1CC(OC(=O)c1ccccc1)C2 (stereo not drawn),1.68
14,CCN(CC)C(=O)C1CCN(Cc2ccc(Br)cc2)CC1,11.4
15,CN(C)C=NC(=O)c1cc(C(=O)c2ccc(Cl)cc2Cl)c[nH]1,29.9
16,COc1ccc(N2C3=C(CC4=C2CC(C)(C)CC4=O)C(=O)CC(C)(C)C3)cc1,14.8
17,COc1ccc(Cl)cc1NC(=O)CN(C)CC(=O)Nc1ccccc1C(F)(F)F,9.99
18,CC1Cc2ccccc2N1C(=O)CN1C(=O)C(=O)N(Cc2ccccc2)C1=O (stereo not drawn),-9.75
19,Cc1c(/C=N/NC(=O)c2ccc3c(c2)OCO3)cnn1C,12.9
20,Cc1c(/C=N/NC(=O)c2sc3ccccc3c2Cl)cnn1C,10.8
21,N#CC1=C2N=C(N)c3ccccc3N2C2=C(C(=O)CCC2)C1c1cccc(Cl)c1 (stereo not drawn),-19.9
22,CC(C(=O)c1ccc2ccccc2c1)N1CCCCC1 (stereo not drawn),36.4
23,c1ccc2oc(-c3ccc(Nc4nc(N5CCCCC5)nc(N5CCOCC5)n4)cc3)nc2c1,8.13
24,CCOc1ccccc1NC1=NC2CS(=O)(=O)CC2S1 (stereo not drawn),-10.3
25,CCOC(=O)c1sc(N)c(C(=O)OC)c1C,-13.7

row,SMILES,inhibition [%]
1,CC(C)c1cc(C(=O)Nc2ccc3c(c2)OCO3)no1,9.74
2,S=C1SCN(Cc2cccnc2)CN1Cc1cccnc1,25
3,CC(OC(=O)Cc1coc2cc3c(cc12)CCC3)C(=O)NCc1ccc2c(c1)OCO2 (stereo not drawn),5.64
4,Cc1ccc(NC(=O)CN(C)C(=O)Cn2ccsc2=N)cc1,27.2
5,O=C(NC(C(=O)c1ccccc1)n1c(=O)cc[nH]c1=S)c1ccccc1 (stereo not drawn),16.6
6,CCSc1nc(C)cc(C)c1S(=O)(=O)c1ccccc1C,1.56
7,CCN(CC)CCSc1nnc2c3ccccc3n(Cc3ccccc3)c2n1,16.3
8,O=C1SC(c2ccccc2)=C/C1=C\N1CCCCC1,31.5
9,Cc1cc(C)n(-c2nc3ccccc3nc2N2CCN(C(=O)c3ccc(F)cc3)CC2)n1,10.4
10,O=C(CCNS(=O)(=O)c1cccc2nonc12)N1CCN(c2cccc(Cl)c2)CC1,-12.9
11,Cc1c(C=O)c2ccccn2c1C(=O)c1ccccc1,0.47
12,CCCCC(=O)Nc1ccc2c(c1)C(=O)NC2=O,-15.3
13,CCOC(=O)COc1cccc2c(=O)n(CC(=O)N3CCCCC3)ccc12,3.71
14,COc1cccc(-c2cc(C(=O)O)[nH]n2)c1,-27.4
15,COc1nc(N(C#N)CC(N)=O)nc(N2CCCC2)n1,-14.2
16,CCOC(=O)c1c(CSC(=N)N)n(C)c2cc(Br)c(OC(C)=O)cc12,38.3
17,CCCCOc1ccc(CN=C(N)N)cc1Cl,23.5
18,COc1ccc(CSCCN)cc1Cl,38
19,COC(=O)c1cc(CSC(=N)N)ccc1OCCC(C)C,3.72
20,CCOC(=O)c1cccc(NC(=O)c2cccs2)c1,-4.52
21,Cn1cnc2cc(NC(=O)c3cccs3)ccc21,28.9
22,CCN(CC)CCNc1nc(-c2ccc(OC)cc2)c(-c2ccc(OC)cc2)s1,27.2
23,COc1ccc(CC(=O)N(Cc2cc3cc(OC)ccc3[nH]c2=O)C(C)C)cc1,17.3
